In PubChem BioAssay AID602433 (Southern Research Specialized Biocontainment Screening …, 2012) one finds outcome data, which are given here for eight molecules.

Each structure is given as a SMILES string. Measured potencies and affinities stand elsewhere. Inconclusive results are not listed. Active and inactive are the calls of the source. No rule for the calls is given here.

The nature of the assay: THP-1 cell cytotoxicity, cytotoxicity control, set 6 (AID 602433). Particulars: THP-1 cell viability, cytotoxicity CC50; series mostly up to 100 µM.
For the molecule `O=C(c1ccc(CNc2c(N3CCCC3)c(=O)c2=O)cc1)N1CCN(c2ccccc2)CC1`, the result was inactive. The entry for `O=C(c1ccc(CNc2c(N3CCCC3)c(=O)c2=O)cc1)N1CCC(c2ccccc2)CC1` is “inactive”. Take `CC(C)CCNC(=O)CSc1nc2c(c(=O)[nH]1)CCCCC2`: the result was inactive. Under `O=C(CSc1nc2c(c(=O)[nH]1)CCCC2)NC1CCCCC1` stands “inactive”. `O=C(NCc1ccc(C(=O)N2CCN(c3ccccc3)CC2)cc1)NC1CCCCC1`: the call was inactive. Under `O=C(CSc1nc2c(c(=O)[nH]1)CCC2)NC1CCCCC1` stands “inactive”; under `COC(=O)C(Cc1ccccc1)NC(=O)CSc1nc2ccccc2c(=O)[nH]1` (stereo not drawn), “inactive”. Regarding `O=C(c1ccc(CNc2c(N3CCOCC3)c(=O)c2=O)cc1)N1CCN(c2ccccc2)CC1`, the call was inactive.
